# This is a sample that favours compounds with a hit; in the whole collection about 6.4% have one here.
# VP16 counter – inhibits Gal4-VP16 luciferase reporter, ROR gamma counter-screen; Drosophila S2 Gal4-VP16 UAS-luciferase, luminescence, 20 h; Potency, µM (series often up to 53.6 µM), for the others: at the highest dose activity, negative = inhibition, actives largely listed as inhibitors; 3.5% of 310,000 active; AID 2546;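 note: Gal4-VP16 expression switched on by copper sulfate through the metallothionein promoter; nearly all actives have a fitted effect of over 50% in size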
# Luc counter – blocks Kinase-Glo luciferase, a counter-screen artifact | AID 1379 | Potency, µM (titrated, usually from 38.3 µM), without a hit: top-dose activity change, negative = inhibition, hits mostly inhibitors | Q27757 | 0.28% of 200,000 active | Kinase-Glo luciferase, ATP luminescence, 8 min; note: nearly all actives have a fitted effect of over 60% in size
#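 Inhibition of Kinase-Glo luciferase light generation was assessed at 10 uM ATP in pH 7.2 imidazole buffer, with luminescence measured after eight minutes at ambient temperature.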
# RORgamma inh – blocks mouse ROR gamma transcriptional activity; Drosophila S2 Gal4-RORgamma UAS-luciferase reporter, 20 h; Potency, µM (series often up to 53.6 µM), without a hit: at the highest dose activity change, negative = inhibition, hits mostly inhibitors; 5.4% of 310,000 active; note: nearly all actives have a fitted effect of over 60% in size
# Target sequence (P51450 whole entry, looked up, the tested form may be a part): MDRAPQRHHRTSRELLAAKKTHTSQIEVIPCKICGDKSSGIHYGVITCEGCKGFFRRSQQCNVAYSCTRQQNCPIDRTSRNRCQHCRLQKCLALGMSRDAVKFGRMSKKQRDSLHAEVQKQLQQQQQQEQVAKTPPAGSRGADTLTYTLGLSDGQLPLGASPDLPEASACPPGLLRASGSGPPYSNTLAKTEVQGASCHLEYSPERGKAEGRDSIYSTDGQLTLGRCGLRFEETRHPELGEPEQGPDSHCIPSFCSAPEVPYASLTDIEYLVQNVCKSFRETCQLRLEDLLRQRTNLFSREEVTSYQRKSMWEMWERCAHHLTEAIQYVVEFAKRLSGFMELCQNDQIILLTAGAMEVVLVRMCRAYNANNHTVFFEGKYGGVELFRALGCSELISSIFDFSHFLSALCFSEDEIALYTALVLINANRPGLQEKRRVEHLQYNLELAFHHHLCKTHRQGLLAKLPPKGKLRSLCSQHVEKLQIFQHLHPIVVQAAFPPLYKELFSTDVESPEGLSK
#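 Schneider cells (Drosophila), stable Gal4 DBD–ROR gamma + UAS-luc; 1 hr cmpd preincubation; Cu2+ induction 700 uM final; 20 hr ambient; luminescence.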
# An asterisk follows results filed as active; ? = inconclusive; / = not tested or not shown; [ ] = another dose, or the depositor's remark. Calls come from the whole dose curve; as a rule, active = well fitted curve in the direction sought with a large enough effect; inconclusive = small, poorly fitted or top-dose-only effect, or another doubt; inactive = no such curve, though single readings can be large; an effect the other way counts as inactive or inconclusive. % is set by controls: 0 for no effect and ±100 for the full control effect; potency is the fitted concentration of half-maximal effect.
SMILES,VP16 counter,Luc counter,RORgamma inh
COc1ccc(C)cc1NC(=O)CNC(c1ccccc1)c1ccccc1,-3.2%,/,29.9%
S=c1[nH]nc(C2CCCCC2)n1/N=C/c1ccccc1,?,/,8.91µM*
CC1(C)CC(=O)c2c(O)cc(OCC(=O)Nc3ccc(S(N)(=O)=O)cc3)cc2O1,-14.4%,/,-1.4%
CCOC(=O)c1cnc(-n2nc(C)cc2C)nc1Nc1ccc(C)cc1,0.794µM*,2.2%,0.562µM*
CCc1ccccc1NC(=O)NC1CC2CCC(C1)N2Cc1cccs1 (centres undefined),-6.0%,-1.2%,16.8%
O=C(CNC(=S)NC(=O)c1ccc(Cl)cc1)c1ccccc1,12.6µM*,-0.7%,10µM*
Cc1noc(C)c1COc1cccc(C(=O)OC(C)C(=O)Nc2c(C)n(C)n(-c3ccccc3)c2=O)c1 (centres undefined),-8.8%,/,11.9%
COc1cccc(CCNC(=O)c2cc(COc3c(F)cccc3F)on2)c1,3.0%,/,39.4%
COc1ccccc1N1CN(Cc2ccccc2)CNC1=S,?,/,2µM*
O=C(O)COc1ccc(/C=N/Nc2nc(Nc3ccccc3)nc(N3CCCCC3)n2)cc1,?,-2.4%,?
C/C(=N/NC(=O)c1ccoc1C)c1cccc(NC(=O)C2CC2)c1,-6.2%,-1.4%,-36.9%
Cc1noc(C)c1CSc1nc2ccccc2c(=O)n1-c1ccc(Cl)cc1,5.3%,0.0%,11.2µM*
COc1cc(/C=N/Nc2nncc3ccccc23)cc(OC)c1OC,11.2µM*,/,?
Cc1ccc(C2(c3noc(CN(C)Cc4cccnc4)n3)CCCC2)cc1,12.6µM*,3.4%,?
OC(COc1ccccc1)Cn1c2ccccc2c2ccccc21 (centres undefined),?,3.9%,-31.0%
O=C(NCC(=O)c1ccccc1)OCc1ccc([N+](=O)[O-])cc1,21.8%,/,?
COc1ccc(-c2noc(CCCC(=O)NC3CCCCC3)n2)cc1,15.8µM*,/,78.8%
CC(C)NC(=O)c1onc(CSc2ccc(C(C)C)cc2)c1C(=O)O,20µM*,5.6%,?
Cc1nnc(SC(C)C(=O)Nc2c(C)n(C)n(-c3ccccc3)c2=O)n1N (centres undefined),-9.0%,1.2%,20.1%
Cc1[nH]c(-c2ccc3c(c2)OCO3)nc1C(=O)O,-7.3%,11.2µM*,-9.5%
COCCNC(=S)Nc1ccc([N+](=O)[O-])cc1C,?,5.6%,?
COc1ccc(-c2cn(-c3ccc(Cl)cc3)c3[n+]2CCCCC3)cc1,?,/,9.1%
COc1ccc(-c2nc3cnc(OC)nc3n(C3CC3)c2=O)cc1,-21.6%,-6.5%,-2.9%
Cc1nc2ccccn2c1C(=O)N/N=C/c1ccccc1,-4.5%,/,0.9%
Cc1oc(-c2ccccc2Cl)nc1CN1CCCCC1c1cccnc1 (centres undefined),10.3%,1.4%,-17.9%
SMILES,VP16 counter,Luc counter,RORgamma inh
Cc1cccc(CC(=O)Nc2ccc(C(=O)N3CCOCC3)cc2)c1,11.8%,/,7.3%
Cc1nn(Cc2ccccc2)c(C)c1/C=N/NC(=O)c1ccncc1,-2.5%,/,-3.4%
Cc1[nH]n2c(=O)cc(C(C)(C)C)nc2c1-c1ccccc1,3.16µM*,/,1.41µM*
O=[N+]([O-])c1cccc(Cl)c1Cl,-1.2%,/,1.9%
O=C(NCC1CC1)c1cc([N+](=O)[O-])cc([N+](=O)[O-])c1,-2.1%,/,-4.2%
Cc1ccccc1C(=O)NCC(=O)Nc1ccc(C)c(S(=O)(=O)N2CCCCCC2)c1,7.3%,/,5.0%
COc1ccc(NC(=S)Nc2cc(-c3ccccc3)[nH]n2)cc1Cl,2µM*,3.3%,2.82µM*
CS(=O)(=O)N1CCC2(CC1)CN(Cc1ccc(C#N)cc1)C2,6.5%,0.4%,-0.6%
Cc1ccc(-c2nnnn2C2C/C(=N\NC(N)=S)C3OCC2O3)cc1 (centres undefined),?,-1.2%,10µM*
COc1ccccc1NC(=O)/C(C#N)=C/c1ccncc1,2.51µM*,/,?
CC(C)=CCC[C@](C)(O[C@@H]1O[C@H](CO)[C@@H](O)[C@H](O)[C@H]1O)[C@H]1CC[C@]2(C)[C@@H]1[C@H](O)C[C@@H]1[C@@]3(C)CC[C@H](O[C@@H]4O[C@H](CO)[C@@H](O)[C@H](O)[C@H]4O[C@@H]4O[C@H](CO)[C@@H](O)[C@H](O)[C@H]4O)C(C)(C)[C@@H]3[C@@H](O)C[C@]12C,1.7%,4.2%[39.9 µM],19.1%
CN(C)S(=O)(=O)c1ccc(C(=O)OCc2nnc(-c3ccccc3)o2)cc1,-10.9%,/,31.9%
NC(=O)c1cccc(C[C@H](C(=O)O)N2C(=O)c3ccc(C(=O)O)cc3C2=O)c1,-3.6%,/,5.2%
COCCn1c(=O)c(-c2ccc(Cl)cc2)nc2cnc(N3CCOCC3)nc21,7.7%,/,-8.3%
O=C(CN1C(=O)c2cccnc2Oc2ccc(Cl)cc21)N1CCCC1,4.0%,/,1.5%
COc1ccc(-c2csc3nc[nH]c(=O)c23)cc1OC,6.9%,/,16.1%
CC1(C)Cc2c(cnn2-c2ccc(F)cc2)C(NC(=O)CCCN2CCCCC2=O)C1 (centres undefined),-2.0%,/,41.0%
COc1ccc(O)c(/C=N/NC(=O)c2ccc(OCc3cccc(Br)c3)cc2)c1,4.47µM*,0.1%,5.01µM*
COC(=O)c1cccnc1-n1c(=O)c2cccnc2n(Cc2cccc(C(F)(F)F)c2)c1=O,-12.3%,2.1%,16.1%
CC(=O)c1cccc(NC(=S)NC2CCCCC2)c1,?,1.0%,10µM*
Cc1ccc(NC(=O)c2ccc(NS(=O)(=O)c3cccc4cccnc34)cc2)cc1,4.4%,/,16.8%
Cc1ccc(C(=O)Nc2c(C)cc(C)c3cccnc23)cc1,-7.3%,/,-32.1%
CN(C)c1ncc2nc(-c3cc(F)cc(F)c3)c(=O)n(Cc3cccs3)c2n1,-4.9%,-5.5%,-32.6%
CCn1c(CCCc2ccc(OC)c(C)c2)n[nH]c1=S,?,-2.2%,2.24µM*
COc1ccccc1NC(=O)CSCc1nc2ccccc2[nH]1,2.1%,1.8%,1.8%
SMILES,VP16 counter,Luc counter,RORgamma inh
CC(=O)CS(=O)(=O)c1ccc(Oc2ccc(S(=O)(=O)CC(C)=O)cc2)cc1,-6.1%,-0.1%,22.3%
C/C(=N\Nc1nc2ccccc2[nH]1)c1ccc(N2CCOCC2)cc1,?,-13.4%,3.16µM*
COc1cc(/C=N/NC(=O)/C(=C\c2ccc([N+](=O)[O-])cc2)NC(=O)c2ccccc2)cc(OC)c1O,-1.3%,-3.1%,?
CC1=CN2C(=N)/C(=C/c3cn(CCCOc4ccccc4C)c4ccccc34)C(=O)N=C2S1,?,-3.7%,?
CCc1ccc(C2(O)CC(C(F)(F)F)=NN2C(=O)Cc2ccc([N+](=O)[O-])cc2)cc1 (centres undefined),-4.6%,-1.2%,?
CCOc1ccccc1N1CN(CC)CNC1=S,-2.1%,-0.9%,?
COc1cc(S(=O)(=O)N(C)C2CCCCC2)c(C)cc1C,-4.0%,3.8%,37.1%
CSc1ncc(Cl)c(C(=O)Nc2ccc(NC(C)=O)cc2)n1,2.0%,-0.1%,-20.3%
COc1ccc(Cl)cc1NC(=S)Nc1ccccc1C,?,-1.5%,11.2µM*
CN(C)/C=C/C(=O)c1ccc(-c2ccc(Cl)cc2Cl)o1,-4.0%,1.4%,-15.3%
CCC1CCCCN1CCCNC(=O)C1CCN(c2nnc(-n3cccc3)s2)CC1 (centres undefined),-3.4%,/,-12.2%

# High-throughput results from PubChem.
